This is part of a sample that, as a whole, favours compounds with a hit. Of some 79,000 tested, about 15% had one in any assay. Calls of active or inactive are those of the source. Rule as the data show it: active = growth inhibition above about 70%; inactive = the rest.
Tests used:
[1] = NCI Yeast Anticancer Drug Screen. Data for the rad52 strain (AID 147);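 also: 0% = growth of vehicle-treated control cultures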; conditions: S. cerevisiae rad52 mutant growth inhibition, active compounds read high
In short: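 Read-out: growth inhibition versus vehicle-treated controls. Cells were a DNA repair-deficient yeast strain treated with compounds.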

[2] = NCI Yeast Anticancer Drug Screen. Data for the wt1 strain (AID 149);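 also: 0% = growth of vehicle-treated wt1 cultures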; conditions: S. cerevisiae wt1 strain (SPY 50644) growth inhibition, active compounds read high
In short: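 Each compound is tested on wt1 yeast and the loss of growth versus vehicle gives the inhibition value.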

[3] = NCI Yeast Anticancer Drug Screen. Data for the rad50EPP+ strain (AID 151);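 also: 0% = growth of vehicle-treated control cultures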; conditions: S. cerevisiae rad50 mutant strain, active compounds read high
In short: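 Growth inhibition read against vehicle controls in rad50EPP+ yeast, a strain altered in DNA damage repair, after compound exposure.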

[4] = NCI Yeast Anticancer Drug Screen. Data for the mgt1 strain (AID 153); conditions: S. cerevisiae mgt1 mutant growth inhibition, active compounds read high
In short: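 mgt1 yeast grown with test compound; read-out is growth inhibition versus vehicle-treated cultures.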

[5] = NCI Yeast Anticancer Drug Screen. Data for the rad50 strain (AID 155);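 also: 0% = growth of vehicle-only cultures of the same strain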; conditions: S. cerevisiae rad50 strain growth inhibition, active compounds read high
In short: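 Vehicle-treated cultures provide the reference for the growth inhibition reported for compound-exposed, repair-deficient yeast.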

[6] = NCI Yeast Anticancer Drug Screen. Data for the mec2-1 strain (AID 157); conditions: S. cerevisiae mec2-1 strain, active compounds read high
In short: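 Yeast mec2-1 mutant treated with compound. Readout: growth inhibition vs vehicle controls.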

[7] = NCI Yeast Anticancer Drug Screen. Data for the rad14 strain (AID 159);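 also: 0% = growth of vehicle-treated control cultures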; conditions: S. cerevisiae rad14 strain growth inhibition, active compounds read high
In short: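 Inhibition of growth is reported for a repair-deficient yeast mutant following compound treatment, calculated relative to cultures that received vehicle.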

[8] = NCI Yeast Anticancer Drug Screen. Data for the sgs1 mgt1 strain (AID 161);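 also: 0% = growth of cultures given vehicle only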; conditions: S. cerevisiae sgs1 mgt1 strain, active compounds read high
In short: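 Test agents were incubated with a DNA-repair-mutant yeast strain. Growth was then read and compared against vehicle-treated controls.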

[9] = NCI Yeast Anticancer Drug Screen. Data for the CLN2oe strain (AID 163);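 also: 0% = growth of vehicle-only control cultures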; conditions: S. cerevisiae CLN2oe strain, active compounds read high
In short: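 Read-out: yeast growth inhibition, expressed relative to vehicle-only controls. The strain bears an engineered cell-cycle alteration.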

[10] = NCI Yeast Anticancer Drug Screen. Data for the cln2 rad14 strain (AID 165);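 also: 0% = growth equal to vehicle treated cultures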; conditions: S. cerevisiae cln2 rad14 strain, active compounds read high
In short: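 cln2 rad14 yeast strain; compound exposure; growth inhibition read vs vehicle controls.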

[11] = NCI Yeast Anticancer Drug Screen. Data for the bub3 strain (AID 167); conditions: S. cerevisiae bub3 mutant strain, active compounds read high
In short: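 Mutant yeast screening strain plus compound; vehicle-treated cultures serve as the 0% inhibition reference.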

[12] = NCI Yeast Anticancer Drug Screen. Data for the wt2 strain (AID 169); conditions: S. cerevisiae wt2 strain growth inhibition, active compounds read high
In short: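 Read-out: growth inhibition versus vehicle-treated control cultures after compound exposure of the yeast strain.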

[13] = NCI Yeast Anticancer Drug Screen. Data for the mlh1 strain (AID 171);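 also: 0% = growth of vehicle-treated control cultures of the same strain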; conditions: S. cerevisiae mlh1 strain growth inhibition, active compounds read high
In short: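 Read-out: growth inhibition versus vehicle controls. Strain: engineered yeast with a defined DNA repair or cell cycle defect, compound-treated.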

[14] = NCI Yeast Anticancer Drug Screen. Data for the sgs1 strain (AID 173);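 also: 0% = growth of vehicle-only control cultures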; conditions: S. cerevisiae sgs1 mutant, active compounds read high
In short: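 Read-out: yeast growth inhibition relative to vehicle controls, following compound exposure of a strain with a defined DNA repair/cell cycle alteration.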

[15] = NCI Yeast Anticancer Drug Screen. Data for the mlh1 rad18 strain (AID 175); conditions: S. cerevisiae mlh1 rad18 strain growth inhibition, active compounds read high
In short: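 Yeast w/ defined DNA-repair lesions; compound exposure; growth vs vehicle controls → % inhibition.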

[16] = NCI Yeast Anticancer Drug Screen. Data for the rad18 strain (AID 177); conditions: S. cerevisiae rad18 mutant growth inhibition, active compounds read high
In short: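 Readout: growth inhibition vs vehicle controls. Cells: genetically altered yeast strain, DNA repair defect.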

[17] = at 5.0 µM (retest, dose inferred, filed as 0.5)
[18] = at 50.0 µM (retest, dose inferred, filed as 5.0)

Measured: growth inhibition

CO[C@H]1C[C@](C)(O)Cc2cc3c(c(O)c21)C(=O)c1c(O)cc2c(c1C3=O)O[C@@H]1O[C@@]2(C)[C@H](O)[C@@H](N(C)C)[C@@H]1O
active: [1]; at 100.0 µM 87% | [5]; at 33.0 µM 72% | [5]; [18] 75% | [5]; at 100.0 µM 85% | [15]; at 50.0 µM 73.2%
inactive: [1]; at 1.2 µM -22% | [1]; at 3.7 µM -13% | [1]; at 11.0 µM 5% | [1]; at 33.0 µM 60% | [2]; at 1.2 µM -38% | [2]; at 3.7 µM -38% | [2]; at 11.0 µM -39% | [2]; at 33.0 µM -44% | [2]; at 100.0 µM -37% | [3]; at 1.2 µM -28% | [3]; at 3.7 µM -5% | [3]; at 11.0 µM -9% | [3]; at 33.0 µM -12% | [3]; at 100.0 µM 33% | [4]; at 1.2 µM -28% | [4]; at 3.7 µM -23% | [4]; at 11.0 µM -19% | [4]; at 33.0 µM -22% | [4]; at 100.0 µM -32% | [5]; at 1.2 µM -44% | [5]; at 3.7 µM -7% | [5]; [17] -11% | [5]; at 11.0 µM 17% | [5]; at 50.0 µM 20.9% | [6]; at 1.2 µM -19% | [6]; at 3.7 µM -7% | [6]; [17] -3% | [6]; at 11.0 µM -21% | [6]; at 33.0 µM -4% | [6]; [18] -11% | [6]; at 50.0 µM -11.2% | [6]; at 100.0 µM -6% | [7]; at 1.2 µM -32% | [7]; at 3.7 µM -44% | [7]; at 11.0 µM -63% | [7]; at 33.0 µM -53% | [7]; at 100.0 µM -51% | [8]; [17] -16% | [8]; [18] -1% | [8]; at 50.0 µM 14.3% | [9]; at 1.2 µM -11% | [9]; at 3.7 µM -29% | [9]; at 11.0 µM -8% | [9]; at 33.0 µM -14% | [9]; at 100.0 µM -33% | [10]; [17] 25% | [10]; [18] 31% | [10]; at 50.0 µM 21.9% | [11]; at 1.2 µM -15% | [11]; at 3.7 µM -11% | [11]; [17] -2% | [11]; at 11.0 µM -30% | [11]; at 33.0 µM -31% | [11]; [18] 15% | [11]; at 50.0 µM -10.6% | [11]; at 100.0 µM -20% | [12]; at 1.2 µM -19% | [12]; at 3.7 µM -21% | [12]; at 11.0 µM -26% | [12]; at 33.0 µM -19% | [12]; at 100.0 µM -12% | [13]; at 1.2 µM -42% | [13]; at 3.7 µM -38% | [13]; at 11.0 µM -14% | [13]; at 33.0 µM -36% | [13]; at 100.0 µM -22% | [14]; at 1.2 µM -28% | [14]; at 3.7 µM -28% | [14]; at 11.0 µM -24% | [14]; at 33.0 µM -7% | [14]; at 100.0 µM 2% | [15]; [17] -19% | [15]; [18] 0% | [16]; at 1.2 µM -27% | [16]; at 3.7 µM -27% | [16]; at 11.0 µM -29% | [16]; at 33.0 µM -27% | [16]; at 100.0 µM -18%

CC(C)c1cc(C(C)C)c(O)c(C([O-])[O-])c1.CC(C)c1cc(C(C)C)c(O)c(C([O-])[O-])c1.CC(C)c1cc(C(C)C)c(O)c(C([OH2+])[OH2+])c1.CC(C)c1cc(C(C)C)c(O)c(C([OH2+])[OH2+])c1.[Cu+2].[Cu+2].[OH3+].[OH3+]
inactive: [1]; at 1.2 µM 5% | [1]; at 3.7 µM 12% | [1]; at 11.0 µM 26% | [1]; at 33.0 µM 61% | [2]; at 1.2 µM -2% | [2]; at 3.7 µM 4% | [2]; at 11.0 µM 20% | [2]; at 33.0 µM 35% | [2]; at 100.0 µM 67% | [3]; at 1.2 µM 1% | [3]; at 3.7 µM 0% | [3]; at 11.0 µM 4% | [3]; at 33.0 µM 11% | [3]; at 100.0 µM 21% | [4]; at 1.2 µM -2% | [4]; at 3.7 µM 6% | [4]; at 11.0 µM 18% | [4]; at 33.0 µM 56% | [5]; at 1.2 µM 5% | [5]; at 3.7 µM 8% | [5]; [17] 5% | [5]; at 11.0 µM 21% | [5]; at 33.0 µM 65% | [5]; [18] 31% | [5]; at 50.0 µM 39.8% | [6]; at 1.2 µM 7% | [6]; at 3.7 µM 18% | [6]; [17] 1% | [6]; at 11.0 µM 36% | [6]; at 33.0 µM 52% | [6]; [18] 27% | [6]; at 50.0 µM 38.1% | [7]; at 1.2 µM 5% | [7]; at 3.7 µM 14% | [7]; at 11.0 µM 29% | [7]; at 33.0 µM 64% | [8]; [17] -9% | [8]; [18] 40% | [8]; at 50.0 µM 43% | [9]; at 1.2 µM 3% | [9]; at 3.7 µM 9% | [9]; at 11.0 µM 34% | [9]; at 33.0 µM 58% | [10]; [17] 3% | [10]; [18] 12% | [10]; at 50.0 µM 53.2% | [11]; at 1.2 µM 1% | [11]; at 3.7 µM 9% | [11]; [17] 4% | [11]; at 11.0 µM 19% | [11]; at 33.0 µM 47% | [11]; [18] 1% | [12]; at 1.2 µM -4% | [12]; at 3.7 µM -2% | [12]; at 11.0 µM 32% | [13]; at 1.2 µM 2% | [13]; at 3.7 µM 15% | [13]; at 11.0 µM 29% | [13]; at 33.0 µM 60% | [14]; at 1.2 µM -11% | [14]; at 3.7 µM -19% | [14]; at 11.0 µM 27% | [15]; [17] -12% | [15]; [18] 59% | [15]; at 50.0 µM 38.2% | [16]; at 1.2 µM 2% | [16]; at 3.7 µM 10% | [16]; at 11.0 µM 34% | [16]; at 33.0 µM 57%
active: [1]; at 100.0 µM 92% | [4]; at 100.0 µM 91% | [5]; at 100.0 µM 94% | [6]; at 100.0 µM 76% | [7]; at 100.0 µM 93% | [9]; at 100.0 µM 83% | [11]; at 50.0 µM 96.7% | [11]; at 100.0 µM 70% | [12]; at 33.0 µM 70% | [12]; at 100.0 µM 93% | [13]; at 100.0 µM 93% | [14]; at 33.0 µM 78% | [14]; at 100.0 µM 93% | [16]; at 100.0 µM 87%

— PubChem BioAssay (NCI)
